Measured values reported in PubChem BioAssay (NCATS).
Results filed as inconclusive are left out. Active and inactive are the calls of the source. Calls come from the whole dose curve; as a rule, active = well fitted curve in the direction sought with a large enough effect; inconclusive = small, poorly fitted or top-dose-only effect, or another doubt; inactive = no such curve, though single readings can be large; an effect the other way counts as inactive or inconclusive.

How the values were obtained:
[1] = target: Luciferin 4-monooxygenase (Photinus pyralis) (UniProt P08659); test: Primary firefly luciferase (FLuc) qHTS assay for identification of artifact compounds. (AID 1845220); conditions: purified firefly luciferase, luminescence, 5 min; series mostly up to 54.1 µM; note: nearly all actives have a fitted effect of over 60% in size
Method in brief: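 FLuc 10 nM; luciferin 10 uM; ATP 10 uM; Tris-acetate pH 7.6, Mg-acetate 10 mM; 15 min RT preincubation; 5 min reaction; luminescence.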

[2] = system: Nanoluciferase (engineered Oplophorus gracilirostris luciferase); test: Primary Nanoluciferase (NLuc) qHTS assay for identification of artifact compounds. (AID 1845222); conditions: NLuc-conditioned medium, Nano-Glo luminescence, 5 min; series mostly up to 54.1 µM;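 note: NLuc secreted into diluted conditioned medium of S16 cells; 0% = DMSO and -100% = no enzyme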
Method in brief: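 NLuc from S16 cell medium (1:55) plus test compounds, 15 min, room temperature. Luminescence after Nano-Glo (1:100) addition, 5 min.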

[3] = Primary redox qHTS assay for identification of artifact compounds. (AID 1845223); conditions: Amplex Red/HRP redox cycling with DTT, fluorescence; series mostly up to 53.8 µM
Method in brief: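 Amplex Red (25 uM) and HRP (250 mU/mL) in HBSS, with compounds for 15 min, then 250 uM DTT for 30 min, room temperature, dark. Fluorescence 525/598 nm read; normalized to DMSO and 10 uM DA3003; Hill fit.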

[4] = Quantitative High-Throughput drug screen in 47 multiple myeloma cell lines against the NCATS MIPE library collection: FR4_PLB cell viability assay (AID 1918924; note: nearly all actives have a fitted effect of over 35% in size; note: potency is the fitted concentration of half-maximal effect); conditions: FR4_PLB myeloma cells viability, CellTiter-Glo ATP, 48 h; series mostly up to 45.8 µM
Method in brief: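 Luminescent ATP measurement with CellTiter-Glo gives viability, scaled between DMSO-only wells (100%) and media-only wells (0%). Cells, 500 per well, faced library compounds for 48 hours at 37C.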

[5] = Quantitative High-Throughput drug screen in 47 multiple myeloma cell lines against the NCATS MIPE library collection: Delta47_JCRB cell viability assay (AID 1918925; note: nearly all actives have a fitted effect of over 45% in size; note: potency is the fitted concentration of half-maximal effect); conditions: Delta47 myeloma viability, CellTiter-Glo ATP, 48 h; series mostly up to 45.8 µM
Method in brief: (§1)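 Primary qHTS used for cherry-picking: cells at 500/well, library compounds for 48 h (37C, 5% CO2), luminescent ATP assay.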

[6] = Quantitative High-Throughput drug screen in 47 multiple myeloma cell lines against the NCATS MIPE library collection: EJM_DSMZ cell viability assay (AID 1918926; note: nearly all actives have a fitted effect of over 30% in size; note: potency is the fitted concentration of half-maximal effect); conditions: EJM myeloma cell viability, CellTiter-Glo ATP, 48 h; series mostly up to 45.8 µM
Method in brief: as §1

[7] = target: Phospholipid hydroperoxide glutathione peroxidase GPX4 (Homo sapiens) (UniProt P36969); test: Primary qHTS Assay for Inhibitors of Recombinant Selenoprotein Glutathione Peroxidase 4 (GPX4) (AID 1845192); conditions: recombinant GPX4, GR-coupled NADPH fluorescence, 15 min; series mostly up to 50 µM; note: nearly all actives have a fitted effect of over 65% in size
Chain of Phospholipid hydroperoxide glutathione peroxidase GPX4 (Homo sapiens) (P36969 whole entry, looked up): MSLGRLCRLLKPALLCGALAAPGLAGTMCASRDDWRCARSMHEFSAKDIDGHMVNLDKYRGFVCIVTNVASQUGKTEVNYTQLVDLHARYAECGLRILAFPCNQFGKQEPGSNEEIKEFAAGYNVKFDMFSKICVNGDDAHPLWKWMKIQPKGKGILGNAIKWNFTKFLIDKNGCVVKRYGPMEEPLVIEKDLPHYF
Method in brief: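 NADPH consumption, followed by fluorescence at 340/450 nm between 0 and 15 min, reports GPX4 activity via coupled glutathione reductase (100 nM). Enzyme 200 nM was pre-exposed to compound 30 min; 0.5 mM cumene hydroperoxide and 1 mM GSH served as substrates.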

[8] = Primary fluorescence-based thiol-reactive (MSTI) qHTS assay for identification of artifact compounds. (AID 1845221); conditions: MSTI thiol-reactivity probe, 1 h; series mostly up to 53.8 µM;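 note: thiol-reactive compounds lower the probe fluorescence signal; nearly all actives have a fitted effect of over 65% in size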
Method in brief: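 In PBS pH 7.4 with 2% DMSO, each compound met 4 uM MSTI for one hour at ambient temperature, shielded from light, before fluorescence detection.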

CC[C@H](Nc1ncnc2nc[nH]c12)c1nc2cccc(F)c2c(=O)n1-c1ccccc1
inactive: outcome [1] inactive [at 11.6 µM] | activity, negative = inhibition [2] -6.53% [at 11.6 µM] | redox activity (% of DA3003) [3] 6.84% [at 11.5 µM]
active: Potency [4] 20900 nM | Potency [5] 5260 nM | Potency [6] 14800 nM

COc1ccc(-c2ccc3c(N4CCOC[C@H]4C)nc(N4CCOC[C@H]4C)nc3n2)cc1CO
active: Potency [4] 23.5 nM

NC(=O)C1CCCc2c1[nH]c1ccc(Cl)cc21 (centres undefined)
inactive: Potency [7] | Potency [4] | Potency [6]

Cc1cc(SCc2sc(-c3ccc(C(F)(F)F)cc3)nc2C)ccc1OCC(=O)O
inactive: Potency [8] | outcome [2] | outcome [3] | Potency [4] | Potency [6]

CCC(C)n1ncn(-c2ccc(N3CCN(c4ccc(OC[C@H]5CO[C@](Cn6cncn6)(c6ccc(Cl)cc6Cl)O5)cc4)CC3)cc2)c1=O (some centres undefined)
active: Potency [6] 2960 nM
inactive: Potency [7] | Potency [1] | Potency [8] | outcome [2] | outcome [3] | Potency [5]

COc1ccc(CC2=NN3C([C@@H](CCc4ccccc4)[C@@H](C)O)=NC(C)C3C(=O)N2)cc1OC (some centres undefined)
inactive: Potency [4] | Potency [6]

O=C(Nc1ccc(F)c(C(F)(F)F)c1)Nc1nnc(-c2ccncc2)s1
inactive: Potency [1] | Potency [8] | outcome [2] | outcome [3]
active: Potency [4] 3320 nM | Potency [5] 2960 nM | Potency [6] 5900 nM

Cc1c(CN2CCN(C(=O)C(C)C)CC2)sc2c(N3CCOCC3)nc(-c3cnc(N)nc3)nc12
active: Potency [4] 83.3 nM | Potency [5] 46.9 nM | Potency [6] 833 nM
